{"source": "the OligoGym collection", "data": [{"target": "ZNF599", "experiment": "pooled miR-30 sensor sort-seq; sequence = guide strand", "settings": "shRNA", "values": [{"sequence": "TTGTGGAGTGACTCGTTCCTGT", "sensor-assay potency score (higher = more potent)": -0.347}, {"sequence": "TTCTCTACAAACATAGGGCTTC", "sensor-assay potency score (higher = more potent)": 0.194}, {"sequence": "TAAATGCATGTTAACCACCAGG", "sensor-assay potency score (higher = more potent)": -1.03}, {"sequence": "TATGGGTCCTCTTATGTCGGAT", "sensor-assay potency score (higher = more potent)": -0.578}, {"sequence": "TTATTTTAAAATATGCTTGAGA", "sensor-assay potency score (higher = more potent)": -0.0715}, {"sequence": "TTAGCTTTTCCTCATCTCTAGC", "sensor-assay potency score (higher = more potent)": -0.541}, {"sequence": "TGAATCTTTAATATAATTCTTT", "sensor-assay potency score (higher = more potent)": -0.316}, {"sequence": "TTGAGAGTCACACTCATGGAGA", "sensor-assay potency score (higher = more potent)": -0.714}, {"sequence": "TTGCACATTCTTTGCACTCCAA", "sensor-assay potency score (higher = more potent)": -0.563}, {"sequence": "AATCTCTTGAGGATCTCTGTGC", "sensor-assay potency score (higher = more potent)": -0.218}, {"sequence": "TTCCACATTCTCTACAAACATA", "sensor-assay potency score (higher = more potent)": -1.71}]}, {"target": "ZNF609", "experiment": "pooled miR-30 sensor sort-seq; sequence = guide strand", "settings": "shRNA", "values": [{"sequence": "TTGACATCCTCAGAAGTGCTGC", "sensor-assay potency score (higher = more potent)": 0.188}, {"sequence": "TAAACATATGTCCACATCCGGG", "sensor-assay potency score (higher = more potent)": -1.36}, {"sequence": "TCTTTTTCCATACACTTCCTTT", "sensor-assay potency score (higher = more potent)": -0.591}, {"sequence": "TGAAACTGTAGATCTTGTCGGC", "sensor-assay potency score (higher = more potent)": 0.618}, {"sequence": "TTTCTGTCCAGAACAGTGGGTT", "sensor-assay potency score (higher = more potent)": 0.109}, {"sequence": "TTGCAGTCACTACTTGTGCTTT", "sensor-assay potency score (higher = more potent)": -0.589}, {"sequence": "TTGACTTTCTTTAGCAGGCGAC", "sensor-assay potency score (higher = more potent)": -0.497}, {"sequence": "TTGGAGAATAGTAACTCTCAAA", "sensor-assay potency score (higher = more potent)": -1.39}, {"sequence": "TGATTTGACACTGTCTACCTTG", "sensor-assay potency score (higher = more potent)": 0.639}, {"sequence": "TTTGTGAGACAGATGCACCGTT", "sensor-assay potency score (higher = more potent)": 0.735}, {"sequence": "TATCGTGGGAGACTTGCTCTTG", "sensor-assay potency score (higher = more potent)": -0.437}, {"sequence": "TATTGGATCCATCTCTGCCTGT", "sensor-assay potency score (higher = more potent)": -0.575}]}, {"target": "ZNF630", "experiment": "pooled miR-30 sensor sort-seq; sequence = guide strand", "settings": "shRNA", "values": [{"sequence": "ATACTTAGTACATTCATAGGGT", "sensor-assay potency score (higher = more potent)": 0.067}, {"sequence": "TAAGTCTGAATTAGACTTCAAG", "sensor-assay potency score (higher = more potent)": -0.977}, {"sequence": "TATAATTAGATGTGACTTCTGG", "sensor-assay potency score (higher = more potent)": 0.548}, {"sequence": "TAATTAGATGTGACTTCTGGGA", "sensor-assay potency score (higher = more potent)": -0.376}, {"sequence": "ACACATACTACAAACATTGGGT", "sensor-assay potency score (higher = more potent)": -0.0412}, {"sequence": "TTGGACACTCAAAACACTCATA", "sensor-assay potency score (higher = more potent)": -0.509}, {"sequence": "TAGAATGAGATGTGACTTCAGG", "sensor-assay potency score (higher = more potent)": -0.186}, {"sequence": "TTTCACATTGACTATCTCCATA", "sensor-assay potency score (higher = more potent)": -0.895}, {"sequence": "TTATAATTTAGTAAGTCTGAAT", "sensor-assay potency score (higher = more potent)": -1.16}, {"sequence": "TTCTTTCTTGCATAGCTCCTGT", "sensor-assay potency score (higher = more potent)": 0.0285}, {"sequence": "TTGCTTATGACTGAGAACTTTT", "sensor-assay potency score (higher = more potent)": -0.853}, {"sequence": "TTCCATACTTAGTACATTCATA", "sensor-assay potency score (higher = more potent)": -0.904}]}, {"target": "ZNF653", "experiment": "pooled miR-30 sensor sort-seq; sequence = guide strand", "settings": "shRNA", "values": [{"sequence": "TAGCAAGCACAGGTCCTCCTTC", "sensor-assay potency score (higher = more potent)": -0.219}, {"sequence": "TGAAGTTGTACTGCACCTCCGC", "sensor-assay potency score (higher = more potent)": -0.192}, {"sequence": "ATGATGGCTGACATGTCGCTGC", "sensor-assay potency score (higher = more potent)": -0.928}]}]}
